From PubChem
HPGD block: inhibitors of human 15-hydroxyprostaglandin dehydrogenase (HPGD) | P15428 | purified HPGD, NADH fluorescence kinetic, PGE2 substrate | Potency, µM, usual class: inhibitors | 150,000 compounds, 4.3% hits
Target sequence (P15428 whole entry, looked up): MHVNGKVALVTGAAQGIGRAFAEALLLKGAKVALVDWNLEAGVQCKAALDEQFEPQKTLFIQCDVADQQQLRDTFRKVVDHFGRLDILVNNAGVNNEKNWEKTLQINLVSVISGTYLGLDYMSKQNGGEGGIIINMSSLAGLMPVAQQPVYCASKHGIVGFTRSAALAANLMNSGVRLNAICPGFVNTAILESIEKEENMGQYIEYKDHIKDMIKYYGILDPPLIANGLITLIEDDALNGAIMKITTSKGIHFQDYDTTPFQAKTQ
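NADH formation kinetics: reaction with 30 uM PGE2 and 1 mM NAD+ (final), 20 nM enzyme, Tris-HCl pH 8 with Tween 20, after 15 min compound preincubation at room temperature. Fluorescence change, last versus first of five reads.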
12-hLO inh: 12-hLO (ALOX12) enzyme inhibition. AID 1452. P18054. 150,000 compounds, 0.12% hits. purified 12-hLO, xylenol orange hydroperoxide absorbance. Potency, µM (titrated, usually from 57.1 µM), usual class: inhibitors; active = well fitted curve in the direction sought with a large enough effect; inconclusive = small, poorly fitted or top-dose-only effect, or another doubt; inactive = no such curve, though single readings can be large; an effect the other way counts as inactive or inconclusive; note: nearly all actives have a fitted effect of over 55% in size
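Hydroperoxide formation by human 12-lipoxygenase from 40 uM arachidonic acid was followed colorimetrically via ferric-xylenol orange complex, using the 573/405 nm absorbance ratio. Enzyme concentration was 150 nM, with 30 min reaction at room temperature.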
IMPase cell inh: membrane-permeable compound that blocks inositol monophosphatase; P97697; 120,000 tested, under 10 active; inhibition (IP1 accumulation), % at 46.1 µM; CHO-M1 cells, IP1 accumulation, HTRF TR-FRET ratio; active = well fitted curve in the direction sought with a large enough effect in the signal ratio, not every such curve was filed as active; inconclusive = small, poorly fitted or top-dose-only effect, or a change in a side signal; inactive = no such curve, though single readings can be large or run the other way; the % refers to the signal ratio;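 note: cells stimulated with carbachol in lithium chloride buffer; higher means more IMPase inhibition seen as more IP1 and lower FRET ratio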
Target sequence (P97697 whole entry, looked up): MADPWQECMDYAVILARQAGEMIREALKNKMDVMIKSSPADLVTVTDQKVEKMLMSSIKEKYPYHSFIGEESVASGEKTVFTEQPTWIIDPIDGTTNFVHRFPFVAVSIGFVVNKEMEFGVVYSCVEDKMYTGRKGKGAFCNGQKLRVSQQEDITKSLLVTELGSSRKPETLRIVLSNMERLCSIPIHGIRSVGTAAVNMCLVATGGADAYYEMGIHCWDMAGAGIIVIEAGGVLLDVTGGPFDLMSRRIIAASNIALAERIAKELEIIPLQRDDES
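CHO-M1 cells (CHO stably expressing M1 receptor), compound up to 46 uM final, stimulated with carbachol (50 uM as added) in buffer with 50mM LiCl, pH 7.4, 30 min at 37C. Cytosolic IP1 read by TR-FRET; AC50 from Hill fits.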
IMPase Li cell: membrane-permeable IMPase blocker, potentiated with lithium. CHO-M1 cells, IP1 TR-FRET (IP-One), carbachol + lithium. Potency, µM (doses to about 59.4 µM), hits mostly inhibitors. 210,000 compounds, 0.35% hits; active = well fitted curve in the direction sought with a large enough effect; inconclusive = small, poorly fitted or top-dose-only effect, or another doubt; inactive = no such curve, though single readings can be large; an effect the other way counts as inactive or inconclusive;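 note: IP1 builds up when IMPase is blocked and the TR-FRET signal falls; nearly all actives have a fitted effect of over 50% in size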
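IP1 accumulation measured by competitive TR-FRET in lysed CHO-M1 cells after 30 min compound exposure at 37C, with a small lithium addition to potentiate weak responses. Hill-equation AC50 from ratio and donor-channel data.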
ALDH1A1 inh: ALDH1A1 (human) enzyme inhibition. Purified ALDH1A1, NADH fluorescence, propionaldehyde substrate. Potency, µM (doses to about 75.3 µM), hits mostly inhibitors. 220,000 compounds, 7.3% hits. AID 1030
PNC assembly inh: blocks assembly of the perinucleolar compartment | activity change (PNC), negative = inhibition, % at 10 µM | 140,000 compounds, 3.1% hits | PC3M PTB-GFP, PNC prevalence imaging, 16 h; stronger effect = lower value | AID 2417;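 active = readout at or below -70, meaning at least 70% loss of cells showing the perinucleolar compartment, a nuclear body marking cancer cells; inconclusive = readout between -30 and a set limit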
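Read-out is percentage of cells bearing a perinucleolar compartment, from automated 20x imaging of fixed, Hoechst-stained PC3M PTB-GFP cells. Cells were seeded 4 h, then exposed 16 h to compound (23 nl of library stock) in duplicate plates.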
Large screens that a line does not name were inactive. In the library only some 11% were active in any assay of this set; here they are far more common. Unless noted, calls come from the whole dose curve; as a rule, active = well fitted inhibition curve with a large enough effect (not every such curve was filed as active); inconclusive = small, poorly fitted or top-dose-only effect, or another doubt; inactive = no such curve, though single readings can be large or run the other way.

O=C(CSc1ncnc2c1oc1ccccc12)N1CCc2ccccc2C1	HPGD block 4µM
CC[n+]1c(C)sc2c(C)cc(C)cc21	PNC assembly inh -99.2
Cn1c(=O)c(-c2cccs2)nc2cnc(Oc3ccccc3)nc21	ALDH1A1 inh inconclusive (no result: IMPase cell inh, PNC assembly inh)
COc1ccc(-c2csc3nc(-c4ccc(F)cc4)oc(=O)c23)cc1OC	none (no result: HPGD block, 12-hLO inh, IMPase Li cell, ALDH1A1 inh, PNC assembly inh)
CN(C)c1cccc(C(=O)n2cc(C(=O)c3cc(F)ccc3O)cn2)c1	ALDH1A1 inh 4.5µM
Cc1ccc(NC(=O)CSCC(=O)NCCc2ccccn2)c(C)c1	ALDH1A1 inh inconclusive (no result: HPGD block, 12-hLO inh, IMPase cell inh, PNC assembly inh)
O=C(NCc1ccccc1)c1ccccc1Br	none (no result: HPGD block, 12-hLO inh, IMPase cell inh, PNC assembly inh)
Oc1cc2c(cc1C(c1ccc(Br)cc1)N1CCCC1)OCO2 (stereo not drawn)	ALDH1A1 inh 2µM (no result: HPGD block, 12-hLO inh, IMPase cell inh, PNC assembly inh)
Cn1nc(CC(=O)Nc2ncc(Br)s2)c2ccccc2c1=O	PNC assembly inh -118.9
CN(CC(=O)Nc1sc2c(c1C#N)CCCCC2)Cc1nc2ccccc2c(=O)[nH]1	ALDH1A1 inh inconclusive (no result: HPGD block, 12-hLO inh, IMPase cell inh, PNC assembly inh)
COc1cc(OC)c(OC)cc1NC(=O)CC1COc2ccccc2O1 (stereo not drawn)	ALDH1A1 inh 3.5µM, PNC assembly inh inconclusive
CC(=O)C1=C(S(=O)(=O)c2ccc(C)cc2)CS(=O)(=O)C1	ALDH1A1 inh 1.26µM (no result: HPGD block, 12-hLO inh, IMPase cell inh, PNC assembly inh)
COc1ncc2nc(-c3cccc(C#N)c3)c(=O)n(CCC#N)c2n1	HPGD block inconclusive, ALDH1A1 inh inconclusive (no result: IMPase cell inh, PNC assembly inh)
NC(=O)c1c(N)sc2c1CCCCC2	HPGD block inconclusive, ALDH1A1 inh 14µM
COc1ccc(C(=O)NCc2ccccc2)cc1Br	none
CCn1c(=O)c2c(cnn2C)c2ccccc21	HPGD block 31.6µM
CCS(=O)(=O)CCSc1nc(-c2ccc(Br)cc2)cc(-c2ccccc2)c1C#N	none (no result: HPGD block, 12-hLO inh, IMPase Li cell, ALDH1A1 inh, PNC assembly inh)
FC(F)(F)c1cnc(N2CCCN(C(=S)Nc3ccccc3)CC2)c(Cl)c1	none (no result: HPGD block, 12-hLO inh, IMPase cell inh, IMPase Li cell, PNC assembly inh)
COc1cc(C(=O)NC(=S)Nc2ccc([N+](=O)[O-])cc2)cc(OC)c1OC	ALDH1A1 inh inconclusive (no result: IMPase cell inh)
CCN1C(=O)CC(N2CCC(Nc3ccc(OC)cc3)CC2)C1=O (stereo not drawn)	ALDH1A1 inh inconclusive
CCC(C)(C)n1nnnc1C(c1ccccc1)N1CCN(Cc2ccccc2)CC1 (stereo not drawn)	none (no result: HPGD block, 12-hLO inh, IMPase cell inh, PNC assembly inh)
CSc1nc(N)nc(SCC(=O)C23CC4CC(CC(C4)C2)C3)c1C#N	ALDH1A1 inh 25.1µM (no result: IMPase cell inh)
CC12CN3CC(C)(CN(C1)C3c1ccc3c(c1)OCO3)C2 (stereo not drawn)	none (no result: HPGD block, 12-hLO inh, IMPase cell inh, PNC assembly inh)
CCn1cc(C(=O)O)c(=O)c2cc(F)c(N3CCN[C@@H](C)C3)c(F)c21	HPGD block inconclusive, ALDH1A1 inh inconclusive (no result: PNC assembly inh)
CCOC(=O)C(CC)Sc1nc2c(c(=O)[nH]c(=O)n2C)n1C/C=C(/C)Cl (stereo not drawn)	HPGD block 4µM, ALDH1A1 inh 3.5µM
Cc1ccc(C(=O)NC(=S)Nc2ccc(Oc3ccc(Cl)cc3)cc2)cc1	ALDH1A1 inh 18µM
O=C(Nc1ccc(F)cc1)C1=CC(=O)N2CCN=C2S1	ALDH1A1 inh 15.8µM (no result: HPGD block, 12-hLO inh, IMPase cell inh, PNC assembly inh)
CCOc1ccccc1-n1c(SCC(N)=O)nnc1-c1ccco1	ALDH1A1 inh 25µM
COc1ccc(N(C(=O)COc2ccc(Br)cc2)S(=O)(=O)c2ccc(C)cc2)cc1	none (no result: HPGD block, 12-hLO inh, IMPase Li cell, ALDH1A1 inh, PNC assembly inh)
CCc1nc2c(sc3nc4c(cc32)COC(C)(C)C4)c(=O)n1Cc1ccco1	ALDH1A1 inh 2.51µM, PNC assembly inh inconclusive
CCC(C)NC(=S)N1CCN(C)CC1 (stereo not drawn)	ALDH1A1 inh 22.4µM (no result: HPGD block, 12-hLO inh, IMPase cell inh, PNC assembly inh)
Cc1ccccc1NC(=O)c1ccc(CN(c2ccccc2)S(=O)(=O)c2ccccc2)cc1	PNC assembly inh -134 (no result: IMPase cell inh)
O=C1CC(N2CCN(c3ccc(O)cc3)CC2)C(=O)N1Cc1cccs1 (stereo not drawn)	ALDH1A1 inh 25µM
N#Cc1c(NC(=O)C2CC(c3ccccc3O)=NO2)sc2c1CCC2 (stereo not drawn)	HPGD block 25µM, ALDH1A1 inh 11µM
COC(=O)Cn1c(C(=O)N2CCCC2)cc2c1C[C@H]1CN(C(=O)c3ccccc3)[C@@](Cc3ccccc3)(C(=O)OC)[C@@H]21	none (no result: IMPase cell inh, PNC assembly inh)
CCc1nc2c(sc3nc4c(cc32)COC(C)(C)C4)c(=O)n1Cc1ccccc1	HPGD block inconclusive, ALDH1A1 inh 0.708µM
COc1c2c(cc3c1C(c1c(O)c4ccccc4oc1=O)N(C)CC3)OCO2 (stereo not drawn)	HPGD block inconclusive, ALDH1A1 inh inconclusive (no result: 12-hLO inh, IMPase cell inh, PNC assembly inh)
N#Cc1c(-c2cccc(F)c2)cc(-c2ccccc2)nc1Br	HPGD block 18µM, IMPase Li cell inconclusive
CN(C)c1ncc2nc(-c3ccc(F)cc3)c(=O)n(-c3ccccc3)c2n1	ALDH1A1 inh inconclusive (no result: HPGD block, 12-hLO inh, IMPase cell inh, PNC assembly inh)
Cn1c(-c2ccc(F)cc2)cnc1NCc1ccc(F)cc1	HPGD block inconclusive, 12-hLO inh inconclusive, ALDH1A1 inh inconclusive
S=C(NCc1ccco1)Nc1ccc(Cl)cc1Cl	HPGD block 28.2µM (no result: IMPase cell inh)
Cc1ccc(C(=O)NCc2ccccc2)cc1Br	HPGD block 25µM, ALDH1A1 inh inconclusive (no result: IMPase cell inh)
O=C(O)c1ccc2c3c(cccc13)C(=O)N(c1ccccc1)C2=O	ALDH1A1 inh inconclusive (no result: HPGD block, 12-hLO inh, IMPase cell inh, PNC assembly inh)
